Experimental data published in PubChem BioAssay (NCI).
This is part of a sample that, as a whole, favours compounds with a hit. Of some 83,000 tested, about 20% had one in any assay.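 The endpoint reported here, percent growth, reads 100 for growth as untreated, 0 for no net growth and -100 for all cells dead.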 Activity calls are given as the source filed them. The calls were made as follows: active = growth percent below 10; inactive = the rest.

These compounds were tested on M14 melanoma (assay: NCI-60 one-dose screen, 48 h (100 = growth as untreated, 0 = no growth, -100 = all killed)). Conditions: 10 µM unless noted.

SMILES | growth
Fc1ccc(-c2nnc(/C=C/c3cn(-c4ccccc4)nc3-c3ccccc3)o2)cc1 | 93.1% (inactive)
COC(=O)[C@]12CC[C@@H](C)[C@H](C)[C@@H]1C1=CC[C@@H]3[C@@]4(C)C=C(O)C(=O)[C@@]5(C)COC(=C54)C[C@@]3(C)[C@]1(C)CC2 | -63.2% (active)
Nc1ccc(S(=O)(=O)Nc2ncccn2)cc1 | 115% (inactive)
CC1CC(C)/C(=N/NC(N)=O)C(C(O)CC2CCC(=O)NC2=O)C1 (stereo not drawn) | 34.1% (inactive)
O=C(/C=C/c1cc2ccccc2[nH]c1=O)c1ccc(Cl)cc1 | 44.7% (inactive)
CSc1nc2c(c(=O)[nH]1)C(c1ccc(Cl)cc1)C1=C(N2)/C(=C/c2ccc(Cl)cc2)CNC1 (stereo not drawn) | 64.1% (inactive)
ClC1=C(Cl)C(Cl)=C(Cl)C1=Cc1ccc(Cl)cc1 | -47.6% (active)
O=C1C(Cl)=C(N=Nc2c(Cl)c(O)c3ccccc3c2O)C(=O)c2ccccc21 | 59.5% (inactive)
CN(CC(=O)Nc1nc2ccccc2[nH]1)S(=O)(=O)c1ccc(Cl)cc1 | 95.7% (inactive)
COC(=O)[C@]12CC[C@@H](C)[C@H](C)[C@@H]1C1=CC[C@@H]3[C@@]4(C)C[C@@H](OC(=O)c5ccco5)[C@H](O)[C@@](C)(CO)[C@@H]4[C@H](O)C[C@@]3(C)[C@]1(C)CC2 | -59.5% (active)
Fc1ccc(-c2nc(Nc3ccc(-c4nc5ccccc5[nH]4)cc3)nc(N3CCOCC3)n2)cc1 | -82.6% (active)
CO[C@H]1/C=C/O[C@@]2(C)Oc3c(C)c(O)c4c(O)c(c(/C=N/N5CCN(C)CC5)c(O)c4c3C2=O)NC(=O)/C(C)=C\C=C\C(C)[C@H](O)[C@@H](C)[C@@H](O)[C@@H](C)[C@@H](OC(C)=O)[C@@H]1C (stereo partly drawn) | 102% (inactive)
COc1ccc(-n2nnc(C(=O)O)c2-c2cc(OC)c(OC)c(OC)c2)cc1 | 104% (inactive)
O=C(Nc1ccc(OCc2nnc(-c3ccccc3)o2)c(F)c1)Nc1ccc(Cl)c(C(F)(F)F)c1 | 23.8% (inactive)
Cc1cc(C(C)(C)C)cc(C)c1CC1=NCCN1 | 107% (inactive)

These compounds were tested on HCT-15 colon in the same assay as above. Conditions: 10 µM unless noted.

SMILES | growth
CC(c1cc(Cl)ccc1O)c1cc(Cl)ccc1O | 29.7% (inactive)
COc1cc2c(cc1OCCCOc1ccc(-c3cc4ccccc4c4ccccc34)cc1)N=C[C@@H]1CCCN1C2=O | -64% (active)
COc1cc2c(cc1OCCCCCn1c(-c3ccc(OCc4ccccc4)cc3)nc3cc(N4CCOCC4)ccc31)N=C[C@@H]1CCCN1C2=O | -22.7% (active)
CSc1ccc2c(c1)N(CCC1CCCCN1C)c1ccccc1S2 (stereo not drawn) | 43.4% (inactive)
O=C(CSc1nnc(Nc2ccccc2)s1)NCCc1ccc(F)cc1 | 120% (inactive)
CCC(c1ccccc1)c1noc(CCN(CC)CC)n1 (stereo not drawn) | 108% (inactive)
Cn1c(=O)c2c(nc(Br)n2CCC(=O)Nc2ccc(F)cc2)n(C)c1=O | 108% (inactive)
CCC1=C(c2ccc(OC)cc2)C(C)Oc2cc(OC(C)=O)ccc21 (stereo not drawn) | 85.5% (inactive)
O=C1C2C3C=CC(O3)C2C(=O)N1Nc1ccccc1 (stereo not drawn) | 104% (inactive)
Cc1cc(C)n2nc(SCC(=O)Nc3sc4c(c3C(N)=O)CCC4)nc2n1 | 108% (inactive)
COc1ccc(Nc2ccnc(NCCCNc3ccnc4cc(Cl)ccc34)n2)cc1 | -54.6% (active)
Oc1[nH]c2ccccc2c1/C=c1/ccc2c(c1)N=C(c1cc(F)cc(F)c1)N=2 | 31.5% (inactive)
CCC1=C(c2ccc(OC)cc2)C(C)(C)Oc2c1ccc(O)c2CN1CCCC1 | 8.13% (active)
CN(C)c1ccc(/C=C(\C#N)c2nc3ccccc3c(=O)[nH]2)cc1 | 97.2% (inactive)
Cc1cccc(Cl)c1NC(=O)c1ccc2nc(NC(=O)NC3CC(C)(C)NC(C)(C)C3)sc2c1 | 103% (inactive)
CCC(=O)Nc1ccccc1C#C/C=C\C#Cc1ccccc1C(F)(F)F | 56.3% (inactive)
Nc1ccc2c3c(cccc13)-c1ccccc1-2 | 86.1% (inactive)
CC[C@]1(O)CC2CN(CCc3c([nH]c4ccccc34)[C@@](C(=O)OC)(c3cc4c(cc3OC)N(C)[C@H]3[C@@](O)(C(=O)OC)[C@H](OC(C)=O)[C@]5(CC)C=CCN6CC[C@]43[C@@H]65)C2)C1 (stereo partly drawn) | 6.5% (active)
COc1ccc(/C=N/NC(=O)c2ccc(S(C)(=O)=O)cc2)cc1OC | 102% (inactive)

SMILES | growth
C=CCCCCCCCCC(=O)[O][Sn]([CH2]CCC)([CH2]CCC)[CH2]CCC | -73.3% (active)
Cc1cc(CC(=O)O)n(C)c1C(=O)c1ccc(Cl)cc1 | 103% (inactive)
Fc1ccc(-c2nnc(/C=C/c3cn(-c4ccccc4)nc3-c3ccccc3)o2)cc1 | 96.1% (inactive)
COC(=O)[C@]12CC[C@@H](C)[C@H](C)[C@@H]1C1=CC[C@@H]3[C@@]4(C)C=C(O)C(=O)[C@@]5(C)COC(=C54)C[C@@]3(C)[C@]1(C)CC2 | -82.3% (active)
Nc1ccc(S(=O)(=O)Nc2ncccn2)cc1 | 99.1% (inactive)
CC1CC(C)/C(=N/NC(N)=O)C(C(O)CC2CCC(=O)NC2=O)C1 (stereo not drawn) | 37.8% (inactive)
O=C(/C=C/c1cc2ccccc2[nH]c1=O)c1ccc(Cl)cc1 | 41.6% (inactive)
CSc1nc2c(c(=O)[nH]1)C(c1ccc(Cl)cc1)C1=C(N2)/C(=C/c2ccc(Cl)cc2)CNC1 (stereo not drawn) | 13.5% (inactive)
ClC1=C(Cl)C(Cl)=C(Cl)C1=Cc1ccc(Cl)cc1 | 66.5% (inactive)
O=C1C(Cl)=C(N=Nc2c(Cl)c(O)c3ccccc3c2O)C(=O)c2ccccc21 | 61.7% (inactive)
N#Cc1cnc2cc(OC[C@H](O)CO)c(NC(=O)CC3CSSC3)cc2c1Nc1ccc(OCc2cccc(F)c2)c(Cl)c1 | 27.3% (inactive)
CN(CC(=O)Nc1nc2ccccc2[nH]1)S(=O)(=O)c1ccc(Cl)cc1 | 90.8% (inactive)
COC(=O)[C@]12CC[C@@H](C)[C@H](C)[C@@H]1C1=CC[C@@H]3[C@@]4(C)C[C@@H](OC(=O)c5ccco5)[C@H](O)[C@@](C)(CO)[C@@H]4[C@H](O)C[C@@]3(C)[C@]1(C)CC2 | -95.7% (active)
Fc1ccc(-c2nc(Nc3ccc(-c4nc5ccccc5[nH]4)cc3)nc(N3CCOCC3)n2)cc1 | -92.6% (active)
CO[C@H]1/C=C/O[C@@]2(C)Oc3c(C)c(O)c4c(O)c(c(/C=N/N5CCN(C)CC5)c(O)c4c3C2=O)NC(=O)/C(C)=C\C=C\C(C)[C@H](O)[C@@H](C)[C@@H](O)[C@@H](C)[C@@H](OC(C)=O)[C@@H]1C (stereo partly drawn) | 87.7% (inactive)
COc1ccc(-n2nnc(C(=O)O)c2-c2cc(OC)c(OC)c(OC)c2)cc1 | 101% (inactive)
O=C(Nc1ccc(OCc2nnc(-c3ccccc3)o2)c(F)c1)Nc1ccc(Cl)c(C(F)(F)F)c1 | 11.8% (inactive)
Cc1cc(C(C)(C)C)cc(C)c1CC1=NCCN1 | 102% (inactive)
COc1ccc(-c2csc(NC(=O)c3cc(OC)c(OC)c(OC)c3)n2)cc1 | 107% (inactive)
